In this experiment the target is Nonstructural protein 3 (Zika virus) (UniProt A0A024AXB9). Conditions: PRVABC59, Concentration 10.0 uM.

This passage reports pKD results from ChEMBL document CHEMBL5598561, “ASAP - In vitro binding kinetics” (2024).

Nonstructural protein 3 (Zika virus), sequence (A0A024AXB9 as listed by the source): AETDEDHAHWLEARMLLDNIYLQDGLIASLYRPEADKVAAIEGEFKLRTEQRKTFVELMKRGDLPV

Usually pKD stands for −log10 of the KD, conventionally taken in molar units. Read a high pKD as a low KD. `Cc1cccc(CNc2ccc(Cl)cc2C(=O)Nc2ccc3c(c2)CNC3)n1`: the pKD reads like this: (Immobilization level 10000.0 pg/mm2, Rmax 24.0 pg/mm2, ka 19887.988 M-1s-1, kd 1.214 1/s) 4.21; (Immobilization level 12000.0 pg/mm2, Rmax 8.0 pg/mm2, ka 63837.388 M-1s-1, kd 0.552 1/s) 5.06; (Immobilization level 13000.0 pg/mm2, Rmax 43.0 pg/mm2, ka 14963.881 M-1s-1, kd 1.059 1/s) 4.15.
In the case of `O=C(Nc1ccc2c(c1)CNC2)c1cc(Cl)cc2ccncc12`, the pKD was 6.22 (Immobilization level 10000.0 pg/mm2, Rmax 18.0 pg/mm2, ka 555072.266 M-1s-1, kd 0.336 1/s); 6.03 (Immobilization level 12000.0 pg/mm2, Rmax 46.0 pg/mm2, ka 241038.936 M-1s-1, kd 0.226 1/s); 6.17 (Immobilization level 13000.0 pg/mm2, Rmax 30.0 pg/mm2, ka 431290.6 M-1s-1, kd 0.289 1/s).
As to `N#C[C@H](Nc1ccc2c(c1)CNC2)c1cccc2[nH]ncc12`, the pKD came to 5.39 (Immobilization level 10000.0 pg/mm2, Rmax 24.0 pg/mm2, ka 92252.014 M-1s-1, kd 0.378 1/s); 5.57 (Immobilization level 12000.0 pg/mm2, Rmax 16.0 pg/mm2, ka 78971.5 M-1s-1, kd 0.214 1/s); 5.43 (Immobilization level 13000.0 pg/mm2, Rmax 22.0 pg/mm2, ka 80847.64 M-1s-1, kd 0.299 1/s).
In the case of `NCCCCc1ccc(NC(=O)c2cc(Cl)cc3[nH]ncc23)cc1`, the pKD runs as follows: (Immobilization level 10000.0 pg/mm2, Rmax 4.0 pg/mm2, ka 200640.001 M-1s-1, kd 1.917 1/s) 5.02; (Immobilization level 12000.0 pg/mm2, Rmax 9.0 pg/mm2, ka 275409.297 M-1s-1, kd 4.372 1/s) 4.8; (Immobilization level 13000.0 pg/mm2, Rmax 11.0 pg/mm2, ka 186293.866 M-1s-1, kd 4.24 1/s) 4.64.
As for `CC(C)c1nc2c(C(=O)Nc3ccc4c(c3)CNC4)cc(Br)cc2[nH]1`, the pKD came to 6.06 (Immobilization level 10000.0 pg/mm2, Rmax 28.0 pg/mm2, ka 451108.713 M-1s-1, kd 0.396 1/s); 5.81 (Immobilization level 12000.0 pg/mm2, Rmax 37.0 pg/mm2, ka 197303.267 M-1s-1, kd 0.307 1/s); 5.94 (Immobilization level 13000.0 pg/mm2, Rmax 31.0 pg/mm2, ka 315714.539 M-1s-1, kd 0.366 1/s).
As for `Clc1cc(CNc2ccc3c(c2)CNC3)c2cn[nH]c2c1`, the pKD was 5.42 (Immobilization level 10000.0 pg/mm2, Rmax 2.0 pg/mm2, ka 219034.03 M-1s-1, kd 0.842 1/s); 5 (Immobilization level 12000.0 pg/mm2, Rmax 10.0 pg/mm2, ka 126196.485 M-1s-1, kd 1.272 1/s); 5.29 (Immobilization level 13000.0 pg/mm2, ka 206129.831 M-1s-1, kd 1.048 1/s).
Turning to `O=C(Nc1ccc(C2CNC2)cc1)c1cc(Cl)cc2[nH]ncc12`, the negative-log KD (pKD) runs as follows: (Immobilization level 10000.0 pg/mm2, Rmax 37.0 pg/mm2, ka 291088.891 M-1s-1, kd 2.184 1/s) 5.12; (Immobilization level 12000.0 pg/mm2, Rmax 69.0 pg/mm2, ka 224213.878 M-1s-1, kd 1.69 1/s) 5.12; (Immobilization level 13000.0 pg/mm2, Rmax 34.0 pg/mm2, ka 337518.302 M-1s-1, kd 1.709 1/s) 5.3.
Compound `Cc1ccc2cc(Cl)cc(C(=O)Nc3ccc4c(c3)CNC4)c2n1` returned a pKD (Immobilization level 10000.0 pg/mm2, Rmax 26.0 pg/mm2, ka 93254.644 M-1s-1, kd 1.647 1/s) of 4.75; a pKD (Immobilization level 12000.0 pg/mm2, Rmax 38.0 pg/mm2, ka 56274.373 M-1s-1, kd 0.881 1/s) of 4.8; a pKD (Immobilization level 13000.0 pg/mm2, Rmax 28.0 pg/mm2, ka 92341.007 M-1s-1, kd 1.18 1/s) of 4.89.
On to `N#Cc1cc(Cl)cc([C@H](C#N)Nc2ccc3c(c2)CNC3)c1`, for which the pKD came to 5.3 (Immobilization level 10000.0 pg/mm2, Rmax 24.0 pg/mm2, ka 238302.252 M-1s-1, kd 1.184 1/s); 5.38 (Immobilization level 12000.0 pg/mm2, Rmax 44.0 pg/mm2, ka 146250.163 M-1s-1, kd 0.612 1/s); 5.56 (Immobilization level 13000.0 pg/mm2, Rmax 28.0 pg/mm2, ka 315015.409 M-1s-1, kd 0.863 1/s).
With `Cc1ccc(C(C)C)c(C(=O)Nc2ccc3c(c2)CNC3)c1`, the pKD turned out to be 4.43 (Immobilization level 10000.0 pg/mm2, Rmax 25.0 pg/mm2, ka 195679.525 M-1s-1, kd 7.321 1/s); 4.87 (Immobilization level 12000.0 pg/mm2, Rmax 28.0 pg/mm2, ka 382623.73 M-1s-1, kd 5.226 1/s); 4.69 (Immobilization level 13000.0 pg/mm2, Rmax 25.0 pg/mm2, ka 300897.372 M-1s-1).
